Drawing on ChEMBL document CHEMBL3988442, “University of Dundee, Small-Polar-MMV Screening Library” (2021), this text covers Percent Effect for 20 compounds.

The target in test [1] is T1, Aspartate--tRNA(Asp/Asn) ligase (Mycobacterium tuberculosis (strain ATCC 25618 / H37Rv)) (UniProt P9WFW3). Also: in the data most compounds retested in dose-response had high values.
T1 sequence (whole entry): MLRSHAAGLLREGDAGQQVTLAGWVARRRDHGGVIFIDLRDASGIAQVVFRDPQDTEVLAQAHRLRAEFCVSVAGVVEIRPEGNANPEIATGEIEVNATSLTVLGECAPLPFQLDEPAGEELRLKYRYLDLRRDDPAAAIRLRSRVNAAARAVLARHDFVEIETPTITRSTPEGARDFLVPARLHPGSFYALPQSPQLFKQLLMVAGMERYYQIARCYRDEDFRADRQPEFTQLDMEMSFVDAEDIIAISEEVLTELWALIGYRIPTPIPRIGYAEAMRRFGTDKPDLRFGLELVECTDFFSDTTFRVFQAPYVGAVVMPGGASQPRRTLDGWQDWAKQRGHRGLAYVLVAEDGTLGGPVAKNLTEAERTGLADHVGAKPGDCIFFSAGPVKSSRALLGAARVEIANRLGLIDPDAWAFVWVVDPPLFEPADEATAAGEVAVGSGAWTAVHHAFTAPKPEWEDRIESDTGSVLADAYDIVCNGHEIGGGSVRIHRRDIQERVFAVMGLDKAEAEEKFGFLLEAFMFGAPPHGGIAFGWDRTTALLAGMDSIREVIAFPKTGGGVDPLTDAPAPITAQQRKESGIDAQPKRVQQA
Briefly: Assay for Asp RNA synthetase-1 from Mycobacterium tuberculosis. In kind it is functional. The conditions noted are these: 30 µM. Set-up: scale not given: direction of the effect not stated beside the values.

For test [2], the target named is Shiga toxin 2 (Escherichia coli O157:H7) (UniProt P09385+P09386). Kind of test: E. coli 0.157:H7 Shiga Toxin SOP - stx2 screening assay. The conditions noted are these: 30 µM. On the set-up: scale not given: direction of the effect not stated beside the values. In kind it is functional.

On to `Cc1cnn(CC2CCCN2C(=O)c2cc3ccccc3[nH]2)c1` (stereo not given), for which the Percent Effect in test [1] was found to be 1.27%; in test [2], 14.6%.
For `Cc1ccc(NC2CCN(C(=O)c3ccc(Cl)o3)CC2)nn1`, in that order: 1.75% and 7.55%.
On to `CC(C)n1[nH]c(=O)c2c1NC(=O)CC2c1ccc2ncccc2c1` (stereo not given), for which the values for the Percent Effect in test [1] and in test [2] were -3.5% and -15.3%, respectively.
Regarding `CCS(=O)(=O)N1C[C@H]2CN(Cc3cccnc3)C(=O)[C@H]2C1`, the Percent Effect in test [1] is 3.48%; in test [2], -32.6%.
Regarding `Cn1cnc2c1CCN(Cc1nc(COc3ccc(F)cc3)no1)C2`, the Percent Effect is 2.19% in test [1] and 19% in test [2].
Take `Cc1ccc(C(=O)N2CCN(Cc3nc(C(C)C)no3)CC2)c(=O)[nH]1`: the Percent Effect in test [1] was found to be 2.27%; in test [2] it was 26.1%.
On the same counts, the results for `CCn1cc2c(n1)CN(C(=O)c1ccncc1)CC2COCC1CC1` (stereo not given) are 3.06% and -17.4%.
On the same counts, the results for `Cc1cc(CN2CCOC(CN(C)c3cccnn3)C2)no1` (stereo not given) are -2.36% and 18.5%.
As for `Cc1cccc(C(=O)NCc2ccc(N3CCCCC3)nc2)n1`, the Percent Effect in test [1] was 2.43%; in test [2], -10.8%.
On the same counts, the results for `O=C(c1cnc(COc2ccccc2)nc1O)N1CCOCC1` are 1.28% and -10.9%.
For the compound `CN(Cc1ccco1)C(=O)[C@H]1CSCN1C(=O)OC(C)(C)C`, the Percent Effect in test [1] was -1.74%; in test [2] it was 10.2%.
In the case of `c1ccc(OCCCN2CCN(c3ccc4nncn4n3)CC2)cc1`, the Percent Effect is -0.637% in test [1] and -81.9% in test [2].
On the same counts, the results for `CCc1nnc2n1CCN(Cc1ccc3c(c1)OCCO3)C2` are 4.98% and 15.5%.
For `COc1cccc(COCC(=O)N2CCCC(c3cc(C)[nH]n3)C2)c1` (stereo not given), in that order: 1.92% and 28.3%.
For `Cc1cc(-c2cnc(NC3CCCC3)nc2-c2ccoc2C)on1`, in that order: 3.94% and -25.8%.
Regarding `Cc1ncc2c(n1)CN(Cc1nc3ccccc3o1)CC2`, the Percent Effect in test [1] is -5.8%; in test [2], -2.56%.
For `COCCOc1ccc(NC(=O)C2CC(=O)N(C)C2)cn1` (stereo not given), in that order: 3.77% and -88.5%.
`Cc1cnn(CC2CCCN2C(=O)c2ccc3nnc(C)n3c2)c1` (stereo not given): the figures for the Percent Effect in test [1] and in test [2] were 0.189% and -37.5%, respectively.
On to `CCN(C(=O)CCCOc1ccccc1F)c1ccncc1`, for which the Percent Effect in test [1] is -2.34%; in test [2] it was 1.08%.
On the same counts, the results for `CSCc1cccc(S(=O)(=O)NCCCO)c1` are 13.1% and -26.7%.
